Data on 1 molecule can be found in PubChem BioAssay AID493072 (Broad Institute, 2011).

Measured potencies and affinities stand elsewhere. Calls of active or inactive are those of the source.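 The calls were made as follows: active = signal drops and a fitted half-effect dose is at or below ten times that sample's top valid dose; inconclusive = flat fit with a moderate drop, or a poor fit; inactive = the rest.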

A short description of the assay: inhibitors of AI-2 quorum sensing in V. harveyi, dose response, LuxS, LuxPQ, dry powder, set 2 (AID 493072).

For `CCc1ccc(C(=O)Nc2ccc(Br)cn2)cc1`, the call was inactive.
